High-throughput results from PubChem.
This is a sample that favours compounds with a hit; in the whole collection about 7.7% have one here.
NOMO-1 viab = NOMO-1 AML cell viability reduction, primary screen, STK33 inhibitor project, CellTiter-Glo luminescence. NOMO-1 AML viability, 72 h. AID 2330, 2010. inhibition, % (no concentration beside the values). 37,000 tested, 7.5% active; in the data active means inhibition above about 80%
PD-1 reversal = activators reversing PD-1 mediated T-cell inhibition, primary screen, luminescence, primary human CD4 T cells, PD-L1 beads; CellTiter-Glo 96 h; activation, % (no concentration beside the values); AID 2316, 2010; 29,000 tested, under 10 active; call rule not given here;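 further: 0% = median vehicle wells and 100% = positive control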
Hedgehog inh = Hedgehog pathway signaling inhibitors, primary screen, luminescence, Shh-LIGHT2 cells, Gli-luciferase; inhibition, % (no concentration beside the values); 22,000 tested, 2.1% active; Shh-LIGHT2 Gli-luciferase reporter, 30 h; AID 2313, 2010;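 active means mean inhibition across valid replicates above about 65%, limit read from the data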;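 further: pathway switched on by Shh-conditioned medium diluted 1 in 25 in low serum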
* hit, by the source's call.

Screening Cc1cc(C(=O)Nc2cccc3c2O[C@@H](CN(C)Cc2ccccc2)[C@@H](C)CN([C@H](C)CO)C3=O)n(C)n1 returned NOMO-1 viab 9, PD-1 reversal 0 and Hedgehog inh 0.
Screening CCc1cccc(C)c1NC(=O)CSc1nc2ccccc2c(=O)n1-c1cccc2ccccc12 returned NOMO-1 viab inconclusive and PD-1 reversal 0.
Cc1ccc(S(=O)(=O)N(C)C[C@@H]2Oc3ccc(NC(=O)Nc4ccc5c(c4)OCO5)cc3CC(=O)N([C@H](C)CO)C[C@@H]2C)cc1 was read as NOMO-1 viab 102*, PD-1 reversal 0 and Hedgehog inh -21.
Screening CC(C)(C)C(=O)CSc1nnc(-c2ccco2)o1 returned NOMO-1 viab -23.
`C[C@@H]1CN([C@@H](C)CO)C(=O)c2cc(NC(=O)Nc3ccc(C(F)(F)F)cc3)ccc2O[C@@H]1CN(C)Cc1ccc(Oc2ccccc2)cc1` gave NOMO-1 viab 117* and PD-1 reversal -14.
`Cc1ccc2nc(-c3ccccn3)cc(C(=O)Nc3sc4c(c3C(N)=O)CCc3ccccc3-4)c2c1` gave NOMO-1 viab 55 and PD-1 reversal 0.
For CCc1ccccc1NC(=O)CCCN1C(=O)c2ccccc2C1=O the results were NOMO-1 viab 16.
`Cc1ccc(NS(=O)(=O)c2ccc(NS(=O)(=O)c3ccc4c(c3)OCCO4)cc2)c(C)c1` gave NOMO-1 viab 5 and PD-1 reversal 0.
Screening C=C[C@@](C)(O)CCC1C(=C)CCC2[C@@](C)(CO)CCC[C@]12C (some centres not stated) returned NOMO-1 viab 37, PD-1 reversal -1 and Hedgehog inh 30.
For CC1CCCC2OC2C(=O)c2c(O)cc(O)cc2CC(=O)O1 (configuration not stated) the results were NOMO-1 viab 15, PD-1 reversal 2 and Hedgehog inh -19.
Screening N#Cc1c(NC(=O)CCN2C(=O)c3ccccc3C2=O)sc2c1CCCC2 returned NOMO-1 viab -7 and PD-1 reversal 0.
COc1ccc2c(c1OC)OC[C@@H](c1ccc(OC)c(OC)c1OC)C2 was read as NOMO-1 viab 10 and Hedgehog inh 30.
C[C@H](CO)N1C[C@H](C)[C@H](CN(C)S(=O)(=O)c2cccs2)Oc2c(NC(=O)c3ccc(-c4nccs4)cc3)cccc2C1=O was read as NOMO-1 viab 58, PD-1 reversal -3 and Hedgehog inh 92*.
Screening CN(C)c1nc(-c2ccc(Cl)cc2)[nH]c(=O)n1 returned NOMO-1 viab -3, PD-1 reversal 0 and Hedgehog inh -10.
COc1cc(NC(=O)COc2ccc(Cl)cc2Cl)ccc1NC(=O)c1ccccc1Cl was read as NOMO-1 viab 39 and PD-1 reversal 2.
`C[C@@H]1C[C@H]2[C@@H]3CCC4=CC(=O)C=C[C@]4(C)[C@@]3(Cl)[C@@H](O)C[C@]2(C)[C@@]1(OC(=O)c1ccco1)C(=O)CCl` gave NOMO-1 viab 114*, PD-1 reversal -7 and Hedgehog inh 23.
Cc1ccc(-n2c(C)nnc2SCC(=O)Nc2cccc(C)c2C)cc1 was read as NOMO-1 viab 8 and PD-1 reversal 1.
Screening C[C@H]1CN([C@@H](C)CO)C(=O)c2cccc(NC(=O)c3ccc(-c4nccs4)cc3)c2O[C@H]1CN(C)S(=O)(=O)c1ccc(Cl)cc1 returned NOMO-1 viab 9, PD-1 reversal 1 and Hedgehog inh 93*.
`COc1ccc(CN(C)C[C@@H]2Oc3ccc(NS(=O)(=O)c4ccc(OC)cc4)cc3CC(=O)N([C@H](C)CO)C[C@H]2C)cc1` gave NOMO-1 viab 11, PD-1 reversal -2 and Hedgehog inh 3.
`C[C@@H]1O[C@@H](O[C@H]2[C@H](O[C@H]3[C@H](O)[C@@H](C(=O)O)O[C@@H](O[C@H]4CC[C@@]5(C)C(CC[C@]6(C)C5CC[C@]57OC[C@@]8(CCC(C)(C)CC85)[C@H](O)C[C@]76C)C4(C)C)[C@@H]3O[C@@H]3O[C@H](CO)[C@@H](O[C@@H]4OC[C@@H](O)[C@H](O)[C@H]4O)[C@H](O)[C@H]3O)O[C@H](CO)[C@H](O)[C@@H]2O)[C@H](O)[C@H](O)[C@H]1O` (some centres not stated) gave NOMO-1 viab 58, PD-1 reversal -12 and Hedgehog inh 42.
`Cc1cccc(NC(=O)CSc2nnc(-c3ccc(Cl)cc3)n2-c2cccc(C)c2)c1` gave NOMO-1 viab 128* and PD-1 reversal -12.
For CCN(CCS(=O)(=O)c1ccccc1)S(=O)(=O)c1ccc(C)cc1 the results were NOMO-1 viab -16, PD-1 reversal -1 and Hedgehog inh -21.
For Cc1ccc(S(=O)(=O)N(C)C[C@@H]2Oc3c(NC(=O)c4ccc(-c5nccs5)cc4)cccc3C(=O)N([C@H](C)CO)C[C@@H]2C)cc1 the results were NOMO-1 viab 82*, PD-1 reversal -4 and Hedgehog inh -7.
Screening Cc1ccc(OCC(=O)O)c(C)c1 returned NOMO-1 viab -10, PD-1 reversal 0 and Hedgehog inh -11.
C[C@@H]1O[C@@H](O[C@H]2[C@H](O[C@H]3CC[C@@]4(C)C(CC[C@]5(C)C4CC=C4C6CC(C)(C)CC[C@]6(C(=O)O)CC[C@]45C)[C@]3(C)CO)OC[C@H](O)[C@@H]2O)[C@H](O)[C@H](O)[C@H]1O (some centres not stated) was read as NOMO-1 viab 119*, PD-1 reversal -9 and Hedgehog inh 74*.
`FC(F)(F)c1ccc(-c2n[nH]c(=S)s2)nc1` gave NOMO-1 viab 44, PD-1 reversal -9 and Hedgehog inh -24.
COc1ccc(NC(=O)c2ccco2)cc1NC(=O)COc1cc(C)c(Cl)c(C)c1 was read as NOMO-1 viab 96* and PD-1 reversal -11.
For COc1cccc(Cc2nnc(-c3ccc(-c4cccs4)s3)o2)c1 the results were NOMO-1 viab 9, PD-1 reversal 0 and Hedgehog inh 60.
For C[C@@H]1CN([C@H](C)CO)C(=O)Cc2cc(NS(=O)(=O)c3ccc(Cl)cc3)ccc2O[C@@H]1CN(C)Cc1ccc(-c2ccccc2)cc1 the results were NOMO-1 viab 122*, PD-1 reversal -5 and Hedgehog inh 20.
`COC(=O)C1=C(N)OC2=C(C(=O)CC(C)(C)C2)C1c1ccc(C(=O)OC)cc1` (configuration not stated) gave NOMO-1 viab 9, PD-1 reversal 1 and Hedgehog inh -26.
For Cc1ccc(S(=O)(=O)N(C)C[C@H]2Oc3c(NC(=O)Nc4ccccc4)cccc3C(=O)N([C@H](C)CO)C[C@H]2C)cc1 the results were NOMO-1 viab 3, PD-1 reversal 0 and Hedgehog inh 32.
For C=C1[C@@H]2CC[C@H]3[C@]4(C)C[C@H](O)C[C@@H](C(=O)OC)[C@H]4CC[C@]3(C2)[C@H]1O the results were NOMO-1 viab 10, PD-1 reversal -1 and Hedgehog inh -21.
`C[C@@H]1CN([C@H](C)CO)C(=O)c2cccc(NC(=O)NC3CCCCC3)c2O[C@H]1CN(C)C(=O)Nc1ccc(C(F)(F)F)cc1` gave NOMO-1 viab 8, PD-1 reversal -2 and Hedgehog inh 0.
For O=[N+]([O-])c1ccc(S(=O)(=O)CC(CN2CCOCC2)N2CCOCC2)cc1 (configuration not stated) the results were NOMO-1 viab 102* and PD-1 reversal -10.
Screening COc1ccccc1C(=O)Oc1c(CN2CCOCC2)cc(Cl)c2cccnc12 returned NOMO-1 viab 109*.
C[C@@H]1CN([C@H](C)CO)C(=O)c2cc(NC(=O)Cc3cn(C)c4ccccc34)ccc2O[C@@H]1CN(C)Cc1ccccc1 was read as NOMO-1 viab 45 and PD-1 reversal 0.
O=c1oc(Cl)c(Cl)c2ccccc12 was read as NOMO-1 viab 119* and Hedgehog inh 79*.
`Cc1ccc(S(=O)(=O)N(C)C[C@H]2Oc3ccc(NC(=O)Nc4ccc5c(c4)OCO5)cc3CC(=O)N([C@@H](C)CO)C[C@@H]2C)cc1` gave NOMO-1 viab 23, PD-1 reversal -1 and Hedgehog inh 2.
For CC(=C/C(=O)O)/C=C/c1ccccc1 the results were NOMO-1 viab 29 and PD-1 reversal 0.
